Laboratory results taken from PubChem BioAssay (EPA / NIEHS).
Results filed as inconclusive are left out. Active and inactive are the calls of the source. The calls were made as follows: active = hit-call score of the fitted dose curve at least 0.9, where 1 is the maximum; inconclusive = response in the unintended direction; inactive = score below 0.9.

Assay: Tanguay_ZF_120hpf_JAW_legacy: (Legacy) Oregon State University Tanguay Lab 120 Hour Post-fertilization zebrafish Assay for Jaw Malformation (AID 2283638);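 as to AC50: active means more embryos with jaw malformation than DMSO controls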
Protocol: Tanguay_ZF_120hpf_legacy is a whole embryo, multiplexed endpoint assay using zebrafish larvae exposed for 120 hours post fertilization on a 96-well plate.Tanguay_ZF_120hpf_JAW_legacy is one of one assay component(s) measured or calculated from the Tanguay_ZF_120hpf_legacy assay. It is designed to make measurements of zebrafish development as detected with brightfield microscopy of developing zebrafish embryos.Data from the assay component Tanguay_ZF_120hpf_JAW_legacy was analyzed into 1 assay endpoints. This assay endpoint, Tanguay_ZF_120hpf_JAW_legacy, was analyzed in the positive analysis fitting direction relative to DMSO as the negative control and baseline of activity. Using a type of morphology reporter, gain-of-signal activity can be used to understand changes in developmentals as they relate to the whole embryo. To generalize the intended target to other relatable targets, this assay endpoint is annotated to the zebrafish development intended target family, where the subfamily is embryonic jaw development.
Zebrafish husbandry: Tropical 5D wild-type adult zebrafish were housed in at an approximate density of 1000 per 100 gallon tank at the Sinnhuber Aquatic Research Laboratory, Oregon State University, Corvallis, OR. Each tank was kept at standard laboratory conditions of 28C on a 14-h light/10-h dark photoperiod in fish water consisting of reverse osmosis water supplemented with a commercially available salt (Instant Ocean). Spawning funnels were placed into the tanks the night prior, and embryos were collected and staged. To increase bioavailability, the chorion was enzymatically removed using pronase (63.6mg/ml, >/= 3.5U/mg, Sigma-Aldrich: P5147) at 4 hours post fertilization (hpf) using a custom automated dechorionator.Chemical exposures: Six hpf dechorionated embryos were placed 1 embryo per well in a 96-well plate prefilled with 90 ul of EM using automated embryo placement systems (AEPS). Ten microliters of each row of dilution plate 2 was added to 2 exposure plates. The final DMSO concentration used was 0.64% (vol/vol). Thirty-two embryos were also exposed to 5uM trimethyltin chloride (positive control). Plates were sealed to prevent evaporation and foil covered to reduce light exposure and kept in a 28C incubator. Embryos were statically exposed until 120 hpf. At 24 hpf, embryos were assessed for photomotor response using a custom photomotor response analysis tool (PRAT) and for developmental toxicity endpoints (MO24: mortality at 24 hpf, DP: developmental progression, SM: spontaneous movement, and NC: notochord distortion). At 120 hpf, locomotor activity was measured using Viewpoint Zebralab and assessed for 18 endpoints. Zebrafish acquisition and analysis program (ZAAP), a custom program designed to inventory, acquire, and manage zebrafish data, was used to collect developmental endpoints as either present or absent (i.e., binary responses were recorded). If mortality occurred for an embryo (at either 24 or 120 hpf), the non-mortality endpoints were not measured.

| Compound | outcome | AC50 |
| --- | --- | --- |
| CCCCCOC(C)=O | inactive |  |
| C[C@]12C=CC(=O)C=C1CC[C@H]1[C@@H]3C[C@@H](O)[C@](O)(C(=O)CO)[C@@]3(C)C[C@H](O)[C@@]12F | inactive |  |
| C[C@@H](Oc1ccc(CNC(=O)c2cccnc2Oc2ccc3c(c2)OCO3)c(F)c1)C(=O)O | inactive |  |
| Cc1ncc([C@@H](CCCCCCc2ccc3c(n2)NCCC3)CC(=O)O)cn1 | inactive |  |
| Cc1nc(-c2ccccn2)ncc1C(=O)Nn1cc(C)c2cc(F)ccc21 | inactive |  |
| CCCCC(CC)C(=O)OCCOCCOCCOC(=O)C(CC)CCCC (stereo not given) | inactive |  |
| O=c1[nH]cnc2c1ncn2[C@H]1CC[C@@H](CO)O1 | inactive |  |
| NC(=O)NN=Cc1ccc([N+](=O)[O-])o1 | inactive |  |
| COCc1nnc(-c2ccc[n+]([O-])c2)n1-c1c(Cl)c(Cl)cc2[nH]c(=O)c(=O)[nH]c12 | inactive |  |
| c1ccc2cc3ccccc3cc2c1 | inactive |  |
| CNC(C)=O | inactive |  |
| CCCCCCCC/C=C\CCCCCCCC(=O)OC[C@@H](O)[C@H]1OC[C@H](O)[C@H]1O | inactive |  |
| O=C(O)[C@H](O)[C@@H](O)C(=O)O | inactive |  |
| CCCCOC(=O)c1ccccc1 | inactive |  |
| OC[C@H]1O[C@@](CO)(O[C@H]2O[C@H](CO)[C@@H](O)[C@H](O)[C@H]2O)[C@@H](O)[C@@H]1O | inactive |  |
| CCCCN1C(=O)[C@@H]([C@H](O)C2CCCCC2)NC(=O)C12CCN(Cc1ccc(Oc3ccc(C(=O)O)cc3)cc1)CC2 | inactive |  |
| NC(=O)N1c2ccccc2C=Cc2ccccc21 | inactive |  |
| COc1cc(C(C)C)c2c(c1)S(=O)(=O)N(COc1cc(=O)n3cccc(OCCN4CCCCC4)c3n1)C2=O | inactive |  |
| CCCCCCCC1CCC(=O)O1 (stereo not given) |  | 40.3 µM (active) |
| CCn1nc(C)c2c1C(=O)NCC(c1ccc(O)cc1)=N2 | inactive |  |

| Compound | outcome | AC50 |
| --- | --- | --- |
| CCc1ccc(O)c(C(C)(C)C)c1 | inactive |  |
| CC(C)CCCCCCOC(=O)C1CCCCC1C(=O)OCCCCCCC(C)C (stereo not given) | inactive |  |
| CCCOc1ccc(S(=O)(=O)N2CCN(CC)CC2)cc1-c1nc2c(CC)n(Cc3ccccn3)nc2c(=O)[nH]1 | inactive |  |
| Cn1cc[nH]c1=S | inactive |  |
| CC1(C)C(=O)N(Cl)C(=O)N1Cl | inactive |  |
| CCOc1ccc2[nH]cc(C(=O)NCc3ccccc3)c(=O)c2n1 | inactive |  |
| CCCCCCCCCCCCCCO | inactive |  |
| CC(C)C(=O)Nc1ccc([N+](=O)[O-])c(C(F)(F)F)c1 | inactive |  |
| CC[C@H](C)C(=O)O[C@H]1C[C@H](O)C=C2C=C[C@H](C)[C@H](CC[C@@H](O)C[C@@H](O)CC(=O)O)[C@H]21 | inactive |  |
| COS(C)(=O)=O | inactive |  |
| O=C(O)c1cccc(C[C@@H]2COc3ccc(OCc4nc5cc(F)ccc5s4)cc3[C@@H]2O)c1 |  | 9.13 µM (active) |
| OC[C@H]1O[C@@H]2O[C@H]3[C@H](O)[C@@H](O)[C@@H](O[C@H]4[C@H](O)[C@@H](O)[C@@H](O[C@H]5[C@H](O)[C@@H](O)[C@@H](O[C@H]6[C@H](O)[C@@H](O)[C@@H](O[C@H]7[C@H](O)[C@@H](O)[C@@H](O[C@H]1[C@H](O)[C@H]2O)O[C@@H]7CO)O[C@@H]6CO)O[C@@H]5CO)O[C@@H]4CO)O[C@@H]3CO | inactive |  |
| CCOC(N)=O | inactive |  |
| c1ccc2ncccc2c1 | inactive |  |
| OCc1ccccc1 | inactive |  |
| CCN(CC)C(=S)SSC(=S)N(CC)CC |  | 1.24 µM (active) |
| CCCC(CCC)C(=O)O | inactive |  |
| NNC(=O)c1ccncc1 | inactive |  |
| NC(=O)N(O)[C@@H]1COc2cc(OCc3ccccc3)ccc21 | inactive |  |
| CCCc1ccccc1 | inactive |  |
